Source: PubChem BioAssay (National Center for Advancing Translational Sciences (NCATS))
In the library only some 19% were active in any assay of this set; here they are far more common.
IL-1B inflam inh – blocks inflammasome-driven IL-1 beta release. THP-1 LPS/ATP IL-1B secretion, AlphaLISA, 16 h; active compounds read low. activity change, % at 57.5 µM. 4.7% of 360,000 active. AID 743279; in the data active = activity change below about -50%; inconclusive = mostly about -30% to -49%
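THP-1 cells pretreated 1 hr with compounds (up to 57.5 uM final), then stimulated with LPS (250 ng/mL final) plus ATP (1.25 mM final); secreted IL-1B measured by AlphaLISA after 16 hr, decreased signal indicating inhibition.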
HT1080 IDH1KD tx – HT-1080 IDH1 knockdown cell toxicity (counter line); HT-1080 IDH1 knockdown viability, ATP luminescence, 48 h; Potency, µM (series often up to 46.1 µM), without a hit: top-dose activity, negative = toxicity, actives largely listed as cytotoxic; 2% of 360,000 active; AID 686971;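 note: potency is the fitted concentration of half-maximal effect; 0% = DMSO wells and -100% = cell-free medium wells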
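HT-1080-IDH1KD cells (IDH1 knocked down), 750/well in RPMI with 5% FBS, treated with compound 48 h at 37 degrees C. Viability by CellTiter-Glo luminescence, normalised to DMSO and no-cell wells; concentration-response curves classed.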
DT40 TDP1 no CPT – qHTS for Inhibitors of human tyrosyl-DNA phosphodiesterase 1 (TDP1): qHTS in cells in absence of CPT | Potency, µM (top dose mostly 46.2 µM), for inactives: at the highest dose activity change, negative = growth inhibition, most hits filed as inhibitors | DT40 Tdp1-/- hTDP1 cells, no CPT, ATP luminescence, 48 h | 15% of 420,000 active; note: potency is the fitted concentration of half-maximal effect; nearly all actives have a fitted effect of over 55% in size
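Seeded 400 DT40-hTDP1 cells/well (vehicle DMSO, no 20 nM CPT); pinned compounds; ≥48 hr at 37 °C; CellTiter-Glo luminescence as viability measure.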
DT40 TDP1 CPT – growth inhibition of DT40 Tdp1-/-;hTDP1 cells with camptothecin (screen for TDP1 inhibitors). chicken DT40 Tdp1-/-;hTDP1 cells + 20 nM CPT, ATP luminescence, 48 h. Potency, µM (highest dose often 46.2 µM), without a hit: top-dose activity change, negative = growth inhibition, usual class: inhibitors. 12% of 420,000 active; note: potency is the fitted concentration of half-maximal effect; nearly all actives have a fitted effect of over 55% in size
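Chicken DT40 Tdp1-/- cells stably complemented with human TDP1 were seeded at 400 cells/well in medium containing 20 nM camptothecin, exposed to pin-transferred compounds, and grown at 37 °C for at least 48 hr. Viability was read as ATP luminescence.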
HT1080NT lethal – kills 2HG-producing HT-1080-NT fibrosarcoma cells; HT-1080-NT fibrosarcoma viability, CellTiter-Glo ATP luminescence, 48 h; Potency, µM (titrated, usually from 46.1 µM), for the others: top-dose activity, negative = less viability, most hits filed as cytotoxic; 1.6% of 360,000 active;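 note: NT is the 2HG producing partner of a matched IDH1 knockdown line; potency is the fitted concentration of half-maximal effect; 0% = DMSO-treated cells and -100% = media-only wells without cells; nearly all actives have a fitted effect of over 55% in size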
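750 cells/well, RPMI + 5% FBS; 2 h settle, compound pin-transfer, 48 h at 37 degrees C. CellTiter-Glo 10 min RT, luminescence. Normalized to DMSO and media-only wells.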
The depositor's hits bear a star; i = inactive; ? = inconclusive; · = not tested or not shown; [ ] = dose if it differs, or a comment. Unless noted, calls come from the whole dose curve; as a rule, active = well fitted curve in the direction sought with a large enough effect; inconclusive = small, poorly fitted or top-dose-only effect, or another doubt; inactive = no such curve, though single readings can be large; an effect the other way counts as inactive or inconclusive. Unless noted, % is set by controls: 0 for no effect and ±100 for the full control effect.

SMILES	IL-1B inflam inh	HT1080 IDH1KD tx	DT40 TDP1 no CPT	DT40 TDP1 CPT	HT1080NT lethal
O=C(CSc1cccc2cccnc12)OCC(=O)c1ccccc1	0	33µM*	?	?	29µM*
COc1ccc(C(=O)NCC2(c3ccccc3)CCCC2)c(OC)c1	25	-7%	6.5µM*	9.2µM*	0%
O=C(CN1CCOCC1)Nc1ccccc1Sc1ccc(Cl)cc1	-59*	-1%	6.5µM*	?	0%
Cc1ccc(CNC(=O)Cc2c(C(=O)O)c(C)cn2C)cc1	·	·	-2%	2%	·
CC1(C)Cc2cccc(OCC(=O)N3CCN(c4ccccc4F)CC3)c2O1	30	0%	?	?	-6%
CCc1cc2c(=O)n(CCCOC)c(SCC(=O)Nc3oc(C)c4c(C)n[nH]c(=O)c34)nc2s1	5	2%	-30%	-29%	0%
COc1cc(NC(=O)c2cn(C3CCCC3)c(=O)c3c2c2ccccc2n3C)cc(OC)c1OC	·	·	18µM*	?	·
C#CCN(C[C@H]1[C@H](OC(=O)NCc2ccccc2)[C@H](OC(=O)NCc2ccccc2)C[C@H]2C(=O)N(c3ccccc3)C(=O)[C@@H]12)S(=O)(=O)c1ccc(C)cc1	-21	0%	-15%	-23%	0%
CCOc1ccc(-n2c(C)nc3c(cnn3-c3ccc(Cl)cc3)c2=O)cc1	24	6%	-21%	-12%	9%
COc1ccc[nH]c1=O	0	-4%	-2%	0%	12%
Cc1ccc(NC(=O)CSc2nc(C)c(C)c(C)n2)cc1S(=O)(=O)N1CCOCC1	32	-1%	?	-21%	-9%
O=C(CN1C(=O)NC2(CCCC2)C1=O)N1CCN(c2ccccc2Cl)CC1	13	2%	-27%	-10%	-1%
Cc1ccc(C(=O)N2CCCC(C(=O)c3ccc(Cl)cc3C)C2)cn1 (configuration not stated)	1	-7%	21µM*	-29%	11%
Cc1nc(NC(=O)c2ccccc2)sc1C1(C)CC(c2c(Cl)cccc2Cl)=NO1 (configuration not stated)	38	-14%	?	23µM*	-10%
O=[N+]([O-])c1cccc(C2NCC(c3ccccc3Cl)c3c2[nH]c2ccccc32)c1 (configuration not stated)	-63*	26µM*	?	?	?
Cc1onc(-c2c(F)cccc2Cl)c1C(=O)OCC(=O)NC(c1ccccc1)c1ccccc1	-27	?	?	?	-24%
O=C(NCC(c1cccnc1)N1CCN(c2ccc(F)cc2)CC1)c1cccc(Cl)c1 (configuration not stated)	-22	-30%	10µM*	16µM*	-22%
CC(=O)Oc1ccc(-c2ccc(C(=O)OCC(=O)N(C)CC(=O)Nc3ccccc3Cl)cc2)cc1	i	?	-16%	?	18µM*
Cc1sc(Cc2nc(O)cs2)nc1-c1ccccc1	65	0%	-27%	?	18%
O=C(NNC(=O)c1cccc(S(=O)(=O)N2CCc3ccccc32)c1)c1ccccc1	30	?	5.2µM*	?	-7%
N#CCCN(Cc1ccccc1)C(C(=O)NC1CCCCC1)c1cc2ccccc2o1 (configuration not stated)	33	?	18µM*	21µM*	-25%
COC(=O)c1ccc(CSc2ccc3nnc(-c4ccc(F)cc4)n3n2)o1	-4	0%	21µM*	?	-13%
O=C1CCN(Cc2ccccc2)CCN1[C@H](CSc1ccccc1)Cc1ccccc1	-23	-13%	20µM*	23µM*	-7%
CCN(CCCNC(=O)Cn1ncc2c([nH]c3ccc(C)cc32)c1=O)c1ccccc1	11	11%	4%	-1%	26%
CN1CCN(c2sc(S(C)(=O)=O)nc2S(=O)(=O)c2ccc(Cl)cc2)CC1	?	-14%	5%	-17%	1%
SMILES	IL-1B inflam inh	HT1080 IDH1KD tx	DT40 TDP1 no CPT	DT40 TDP1 CPT	HT1080NT lethal
CCOc1cc(N2CCOCC2)c(OCC)cc1NC(=O)c1cc(-c2ccco2)nc2ccccc12	-4	17%	23µM*	?	0%
Cc1ccc(C(=O)Nc2ccc3c(c2)N(C)C(=O)c2ccccc2S3)cc1F	·	·	0.82µM*	1µM*	·
COc1ccc(CNc2ncnc3onc(-c4ccc(F)cc4)c23)cc1	·	·	29µM*	21µM*	·
Cc1ccccc1N=Nc1ccc(O)c2ncccc12	2	7.3µM*	1.6µM*	2.6µM*	?
O=S(=O)(NCC1CCCO1)c1ccc(S(=O)(=O)N(Cc2ccccc2F)C2CCCCC2)cc1 (configuration not stated)	-8	6%[9.24 µM]	?	13µM*	?
O=C(/C=C/[C@H]1O[C@@H](n2ccc(=O)[nH]c2=O)[C@H](O)[C@@H]1O)NCCc1c[nH]c2ccccc12	6	17%	28%	1%	20%
O=C(C[n+]1cccc(O)c1)Nc1ccc(Br)cc1	21	-2%	-3%	1%	-1%
Cc1ccnc(Nc2nc(-c3ccc(Cl)cc3)cs2)c1	5	5%	21µM*	?	-8%
O=C(NCC1CC1)Nc1ccccc1F	11	4%	16%	-11%	1%
Cc1ccc(CCNC(=O)c2cn(C)c3ccc(S(=O)(=O)N(C)C4CCCCC4)cc3c2=O)cc1	·	·	-4%	4%	·
Cc1[nH]c2ccccc2c1C(O)CN1CCC2(CC1)OCCO2 (configuration not stated)	0	3%	16µM*	?	-3%
CC(Sc1nc(N(C)C)nc(N2CCOCC2)n1)C(=O)Nc1ccccc1 (configuration not stated)	9	2%	7.3µM*	-26%	3%
CSc1cccc(NC(=S)N2CCC(N(C)C3CCCCC3)CC2)c1	-27	-13%	?	2%	-2%
CCN(CC)S(=O)(=O)c1ccc2c(c1)N(CC(=O)N1CCCC1)C(=O)CO2	-9	-1%	-8%	-4%	-4%
COc1ccc(-c2csc(C(C)(O)c3cccc(F)c3)n2)cn1 (configuration not stated)	13	?	23µM*	23µM*	-28%
CC(C)OCCCNC(=S)Nc1ccc(S(N)(=O)=O)cc1	10	0%	?	23µM*	5%
CC(=O)c1ccc(NC2=C(N3CCOCC3)C(=O)c3ccccc3C2=O)cc1	-76*	?	21µM*	23µM*	?
